Where “and” joins values, the source holds several entries; their conditions need not be identical. Identical values can stand only once. Calls of active or inactive are those of the source.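 Rule for the calls, unless noted: active = thallium flux through the channel raised or lowered by more than 3 SD from vehicle-only wells, actives on both sides; inactive = the rest.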

Experiment [1] in a line: P. berghei load reduction in hepatocytes – cell-based, HepG2, luciferase luminescence, HepG2 viability, primary screen (AID 624349; in the data active = parasite load remaining mostly below about 12%, no sharp cut-off; inactive = mostly above about 10%;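 note: 100% = mean of DMSO negative control wells on the same plate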). The note with it: P. berghei liver stage in HepG2, luciferase luminescence, concentration not given here; parasite load remaining: stronger effect = lower value; viability: measured here: HepG2 viability without parasites.
Experiment [2] is described as follows: signal quenchers or enhancers, Cy5 substrate/SSB – biochemical, NIH Clinical Collection, E. coli SSB, artefact control for HCV NS3 helicase inhibitor project (AID 743268; call rule not given here). The note with it: Cy5-oligo bound E. coli SSB, fluorescence interference.
Experiment [3] deals with Hepatitis C virus NS3 helicase. In words: blockers of NS3h binding to DNA – biochemical, fluorescence polarization, NIH Clinical Collection, primary screen (AID 743270; call rule not given here). The note with it: NS3 helicase binding to Cy5-dT15 DNA, stronger effect = higher value, concentration not given here. (In general: Polarisation of emitted light reports the rotation of a fluorescent probe.)
The target of experiment [4] is Single-stranded DNA-binding protein (Escherichia coli (strain K12)) (UniProt P0AGE0). In words: SSB-ssDNA binding inhibitors – biochemical, fluorescence polarization, NIH Clinical Collection, counter-screen for HCV NS3 helicase inhibitor project (AID 743271; in the data active = inhibition above about 28%). The note with it: E. coli SSB-DNA binding, stronger effect = higher value, concentration not given here.
The nature of experiment [5]: compounds distorting NS3 helicase fluorescence signal – biochemical, NIH Clinical Collection, artefact control for HCV NS3 helicase inhibitor project (AID 743272; call rule not given here;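 note: HCV NS3 helicase with a Cy5 labelled single stranded DNA probe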). The conditions noted are these: fluorescence interference counterscreen, HCV NS3 helicase assay; stronger effect = lower value.
A short description of experiment [6]: modulation of C. elegans fzo-1 (AID 1259413; call rule not given here;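 note: fzo-1 mutant C. elegans worms in liquid wells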). The conditions noted are these: C. elegans fzo-1 modulator screen, mean read-out; stronger effect = higher value.
Experiment [7] can be described thus: viability loss with induced miR-34 in A549 – imaging, A549 dox-inducible miR-34, nuclei and caspase counts, primary screen (AID 1347080;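 active = compounds whose cell count with miR-34 switched on is under 0.7 times the count with it off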). The conditions noted are these: A549 miR-34 inducible, Hoechst nuclei count, 48 h.
The nature of experiment [8]: galactose survival enhancers in mitochondrial complex I cybrids – cell-based, galactose medium, ATP luminescence, primary screen (AID 1645843;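 active = z-score of at least 1.8 in each of two replicates, scored against plate mean and spread of sample wells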;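 note: positive z means more ATP and so rescue of galactose-driven cybrid death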). The note with it: complex I mutant cybrid cells, 72 h, stronger effect = higher value.
Another experiment relates to F380Y. In words: BK channel mutant inhibitors and activators – cell-based, U2OS BacMam, thallium flux, beta subunits, selectivity assay, profiling panel (AID 1259406).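 Note: initial slope of Thallos dye fluorescence rise after thallium is added; log ratio against the mean of 0.3% DMSO vehicle wells on the same plate.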 The conditions noted are these: U2OS BacMam BK variants, at 30 µM.
The subject of another experiment is F380Y/beta1. The description is as above. The note with it: U2OS BacMam BK variants, at 30 µM.
In another experiment the test system is F380Y/beta2Delta. The experiment is described as above. The note with it: U2OS BacMam BK variants, at 30 µM.
A further experiment relates to F380Y/beta4. The description is as above. The conditions noted are these: U2OS BacMam BK variants, at 30 µM.
The target of experiment [9] is Calcium-activated potassium channel subunit alpha-1 (Homo sapiens) + Leucine-rich repeat-containing protein 26 (Homo sapiens) (UniProt Q12791+Q2I0M4). Described as above. The conditions noted are these: U2OS BacMam BK variants, F380Y/Slo1WT/gamma1, at 30 µM.
For a further experiment, the system named is R275C. The description is as above. The conditions noted are these: U2OS BacMam BK variants, at 30 µM.
In another experiment the test system is R275C/beta1. The experiment is described as above. The note with it: U2OS BacMam BK variants, at 30 µM.
A further experiment relates to R275C/beta2Delta. The description is as above. The note with it: U2OS BacMam BK variants, at 30 µM.
The test system of the next experiment is R275C/beta4. Described as above. The note with it: U2OS BacMam BK variants, at 30 µM.
For a further experiment, the system named is R275C/Slo1WT/beta2. The experiment is described as above. The conditions noted are these: U2OS BacMam BK variants, at 30 µM.
Experiment [10] in a line: MELAS cybrid and Rieske KO viability enhancers – cell-based, MELAS cybrids, Rieske KO mouse fibroblasts, CellTiter-Glo, primary screen (AID 1508586;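 active = mean z-score across replicates of 1.96 or higher in either the MELAS or the Rieske mutant cell line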;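 note: z relative to plate mean and SD of compound and empty wells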). The conditions noted are these: low glucose. In general terms: In ATP-based viability assays light output follows the ATP content of the culture.
Where [11] appears, read: stronger effect = lower value, cell number ratio, induced over uninduced.
[12] abbreviates: measured here: relative caspase fold change +Dox/-Dox.
[13] abbreviates: measured here: total cells with miR-34 induction, stronger effect = lower value.
Where [14] appears, read: measured here: total cells without miR-34 induction.

Calcium-activated potassium channel subunit alpha-1 (Homo sapiens) + Leucine-rich repeat-containing protein 26 (Homo sapiens), sequence (Q2I0M4 whole entry, looked up, one chain of several): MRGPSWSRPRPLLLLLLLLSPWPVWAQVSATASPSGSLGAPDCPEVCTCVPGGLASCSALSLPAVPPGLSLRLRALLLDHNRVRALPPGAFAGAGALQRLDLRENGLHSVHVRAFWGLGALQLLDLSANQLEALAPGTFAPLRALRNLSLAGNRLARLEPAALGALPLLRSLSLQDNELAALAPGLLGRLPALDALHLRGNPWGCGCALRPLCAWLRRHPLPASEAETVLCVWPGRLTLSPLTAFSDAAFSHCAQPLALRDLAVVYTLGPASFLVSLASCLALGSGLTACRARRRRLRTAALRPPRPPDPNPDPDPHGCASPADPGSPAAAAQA

For `CC1CC2C3CCC4=CC(=O)C=CC4(C)C3(F)C(O)CC2(C)C1(O)C(=O)CO` (stereo not drawn), the parasite load remaining in [1] is 69.5% (inactive). In addition, the viability in [1] stood at 108%. The fluorescence ratio in experiment [2] was 0.1 (active); in experiment [5] it was 1.04 (inactive). In addition, the inhibition in experiment [3] is -0.45% (inactive); in experiment [4] it was 1.81% (inactive). Besides, the mean signal in experiment [6] was 266 (inactive). In addition, the fold change in [7] (setting [11]) is 0.928 (inactive); in [7] (setting [12]), 0.945. The values for the cell count in experiment [7] (setting [13]) and in [7] (setting [14]) were 8000 and 8620, respectively. In addition, in experiment [8], the z-score is 1.66 (inactive). Besides, the log fold change Tl+ flux is -0.000812 (inactive) in the experiment with F380Y; 0.043 (inactive) in the experiment on F380Y/beta1; 0.0297 (inactive) with F380Y/beta2Delta; -0.00203 (inactive) with F380Y/beta4; 0.021 (inactive) in [9]; 0.00154 (inactive) in the experiment with R275C. Also, the log fold change Tl+ flux was 0.0289 (inactive) with R275C/beta1, -0.0295 (inactive) in the experiment with R275C/beta2Delta, 0.0089 (inactive) with R275C/beta4 and -0.0137 (inactive) with R275C/Slo1WT/beta2.
Take `CC(=O)C1(O)CCC2C3CC(C)C4=CC(=O)C=CC4(C)C3(F)C(O)CC21C` (stereo not drawn): in [1], the parasite load remaining was 94.8% (inactive). For the same compound, the viability in experiment [1] turned out to be 93.8%. In addition, the values for the fluorescence ratio in experiment [2] and in experiment [5] were 1.07 (inactive) and 1 (inactive), respectively. Moreover, the inhibition in [3] was -0.45% (inactive); in experiment [4], -0.48% (inactive). Also, the mean signal in experiment [6] is 265 (inactive). The fold change in experiment [7] (setting [11]) was 0.925 (inactive); in experiment [7] (setting [12]) it was 2.07. Besides, the cell count in [7] (setting [13]) came to 7970; in experiment [7] (setting [14]), 8610. For the same compound, the z-score in experiment [8] was -0.02 (inactive). The log fold change Tl+ flux in the experiment with F380Y is -0.0303 (inactive); in the experiment with F380Y/beta1, 0.0429 (inactive); with F380Y/beta2Delta it was -0.0137 (inactive); in the experiment on F380Y/beta4 it was -0.0225 (inactive); in [9], -0.014 (inactive); with R275C it was -0.0154 (inactive). Also, the log fold change Tl+ flux in the experiment on R275C/beta1 is 0.00875 (inactive); in the experiment with R275C/beta2Delta it was -0.0161 (inactive); in the experiment with R275C/beta4, 0.055 (inactive); in the experiment with R275C/Slo1WT/beta2, 0.00372 (inactive).
Turning to `CCC(CO)NCCNC(CC)CO` (stereo not drawn), in experiment [1], the parasite load remaining is 78.1% (inactive). In addition, the viability in [1] was determined as 129%. In addition, the fluorescence ratio in experiment [2] is 1.1 (inactive); in experiment [5], 1.03 (inactive). Further, the inhibition in experiment [3] is -5.91% (inactive); in [4], -2% (inactive). The mean signal in experiment [6] was 252 (inactive). In addition, the fold change is 0.98 (inactive) and 0.902 (inactive) in experiment [7] (setting [11]); 1.98 and 0.647 in [7] (setting [12]). The cell count in [7] (setting [13]) is 10400 and 7770; in [7] (setting [14]) it was 10600 and 8610. Besides, the z-score is -0.216 (inactive) in [10] (MELAS cybrid survival, CellTiter-Glo 48 h, stronger effect = higher value); -0.177 in experiment [10] (Rieske KO mouse fibroblast survival, CellTiter-Glo 72 h); 0.45 (inactive) in [8]. In addition, the log fold change Tl+ flux in the experiment with F380Y was -0.0102 (inactive); in the experiment on F380Y/beta1 it was -0.0572 (inactive); in the experiment on F380Y/beta2Delta, 0.024 (inactive); in the experiment with F380Y/beta4, -0.00313 (inactive); in experiment [9], -0.00134 (inactive); with R275C, 0.00482 (inactive). Besides, the log fold change Tl+ flux is -0.0497 (inactive) in the experiment with R275C/beta1, 0.000295 (inactive) in the experiment on R275C/beta2Delta, -0.0366 (inactive) with R275C/beta4 and 0.0123 (inactive) with R275C/Slo1WT/beta2.

For orientation: viability means a read-out of living cells in per cent, often relative to untreated cells. Broadly, the inhibition is the change of the read-out against control, counted positive when it falls.

The record behind these values is PubChem BioAssay.
